In the library only some 4.2% were active in any assay of this set; here they are far more common.
ClpP mod = qHTS Assay for Activators of ClpP. Potency, µM (top dose mostly 57.5 µM). purified B. subtilis ClpP, FRET peptide cleavage, 20 min. hit rate 1.9% among 340,000. ATP-dependent Clp protease proteolytic subunit (Bacillus subtilis (strain 168)), P80244. AID 651965, 2013; active = well fitted falling curve with a large enough effect; inconclusive = small, poorly fitted or top-dose-only effect; inactive = no such curve, though single readings can be large or run the other way; note: the source files actives as falling curves though it sought activators and does not explain the sign; nearly all actives have a fitted effect of over 65% in size
Target sequence (P80244 whole entry, looked up): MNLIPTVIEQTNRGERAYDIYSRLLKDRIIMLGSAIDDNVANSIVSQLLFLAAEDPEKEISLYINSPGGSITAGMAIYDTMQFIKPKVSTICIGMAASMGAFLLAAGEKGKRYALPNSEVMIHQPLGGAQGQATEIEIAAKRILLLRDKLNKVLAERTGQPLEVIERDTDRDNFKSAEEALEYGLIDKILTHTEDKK
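FRET quenching reversal measured ClpP activation: 10 microg/mL B. subtilis ClpP at pH 8 with the FRET-FV decapeptide, read at 430 nm after 320 nm excitation. The 20-min minus 0-min signal was scaled between DMSO/no-enzyme wells and ADEP (5.8 microM final).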
TCR act = Activators of T cell receptors: qHTS campaign; 330,000 tested, under 10 active; Potency, µM (highest dose often 9.22 µM), most hits filed as activators; primary human leukocytes, anti-CD3, IL-2 HTRF, 48 h
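Human primary leukocytes + a-CD3 beads + cpd, 48 hr; IL-2 in supernatant by HTRF (ex 320nm / em 665nm). No co-stimulatory signal supplied.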
Sfp PPTase inh = qHTS Assay for Inhibitors of Bacillus subtilis Sfp phosphopantetheinyl transferase (PPTase) | hit rate 3.5% among 310,000 | Potency, µM, most hits filed as inhibitors | Biochemical Sfp PPTase activity, qHTS | 4'-phosphopantetheinyl transferase ffp (Bacillus subtilis), Q9F4F7;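 note: the enzyme is Sfp with the accession as filed and its product quenches rhodamine fluorescence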
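Fluorescence-quenching assay with 15 nM Sfp, 5 uM rhodamine-CoA and 12.5 uM BHQ-2-labelled ybbR peptide in pH 7.6 Hepes/MgCl2 buffer. Enzyme was pre-incubated with compound for 15 min at room temperature. Rate was taken from the 30-min fluorescence change (525/598 nm).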
uPA generation = qHTS for Inhibitors of Cell Surface uPA Generation; cell surface uPA generation assay, qHTS; Potency, µM (highest dose often 38.3 µM), most hits filed as inhibitors; hit rate 0.31% among 330,000; active = well fitted inhibition curve with a large enough effect; inconclusive = small, poorly fitted or top-dose-only effect; inactive = no such curve, though single readings can be large or run the other way; tested in mouse RAW 264.7 cells; note: nearly all actives have a fitted effect of over 55% in size
Sfp inh conf = Confirmation qHTS Assay for Inhibitors of Bacillus subtilis Sfp phosphopantetheinyl transferase (PPTase). shares compounds with Sfp PPTase inh. Sfp PPTase enzymatic assay, qHTS titration. Potency, µM (series often up to 114 µM), hits mostly inhibitors. hit rate 79% among 380
Target sequence (Q9F4F7 whole entry, looked up): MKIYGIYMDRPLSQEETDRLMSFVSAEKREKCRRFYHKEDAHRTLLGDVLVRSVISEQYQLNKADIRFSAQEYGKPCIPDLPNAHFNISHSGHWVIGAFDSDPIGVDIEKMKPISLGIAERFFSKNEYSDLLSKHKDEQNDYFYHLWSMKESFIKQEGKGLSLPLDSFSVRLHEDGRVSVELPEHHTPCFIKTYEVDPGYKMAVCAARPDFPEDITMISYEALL
Sfp PPTase gel = Gel-Based Assay for Inhibitors of Bacillus subtilis Sfp phosphopantetheinyl transferase (PPTase); shares compounds with Sfp PPTase inh; hit rate 20% among 210; purified Sfp, gel-based phosphopantetheinylation read-out; Potency, µM, actives largely listed as inhibitors;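 active = potency below 100 µM; inconclusive = dose-dependent response but potency above 100 µM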;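 note: potency is an IC50 for inhibitors of Sfp transfer activity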
ClpP inh valid = qHTS Assay for Activators of ClpP: Hit Validation of Inhibitors; hit rate 40% among 470; shares compounds with ClpP mod; purified B. subtilis ClpP, FRET-FV substrate cleavage, 20 min; Potency, µM (top dose mostly 57.5 µM), hits mostly inhibitors; note: nearly all actives have a fitted effect of over 70% in size
Numbers stand for hits; 0 = inactive; ? = inconclusive; - = no result given; ! = not confirmed by another sample. Unless noted, calls come from the whole dose curve; as a rule, active = well fitted curve in the direction sought with a large enough effect; inconclusive = small, poorly fitted or top-dose-only effect, or another doubt; inactive = no such curve, though single readings can be large; an effect the other way counts as inactive or inconclusive.

SMILES | ClpP mod | TCR act | Sfp PPTase inh | uPA generation | Sfp inh conf | others
CCN(CC)c1ccc(N=Cc2c(O)n(Cc3ccco3)c(=O)[nH]c2=O)cc1 | - | 0 | 0 | 0 | -
COC(=O)C1=C(C)NC(C)=C(C(=O)OC)C1c1ccccc1[N+](=O)[O-] | 0 | 0 | 18µM! | ? | 37µM
CC(C)(C#N)O[C@H]1OC(CO)C(O)C(O)C1O (stereo partly specified) | - | - | 0 | - | -
CNc1ccc2oc(C[C@H]3O[C@@]4(CC[C@H]3C)O[C@H]([C@H](C)C(=O)c3ccc[nH]3)[C@H](C)C[C@H]4C)nc2c1C(=O)O | 0 | 0 | 0 | ? | - | ClpP inh valid=27µM
Nc1nc(/C(=C/CC(=O)O)C(=O)NC2C(=O)N3C(C(=O)O)=CCSC23)cs1 (stereo unspecified) | - | - | 56µM | - | 42µM | Sfp PPTase gel=?
CC(=O)CC(c1ccc(O)cc1)c1c(O)c2ccccc2oc1=O (stereo unspecified) | - | - | 0 | - | -
C=C(C)[C@H]1CN[C@H](C(=O)O)[C@H]1CC(=O)O | 0 | 0 | 40µM! | 0 | 0 | Sfp PPTase gel=0
CN(CCOc1ccc(Cl)cc1)C(=O)c1cccc(S(=O)(=O)N2CCN(c3ccccc3)CC2)c1 | 0 | 0 | - | ? | -
C[C@]12CC[C@H]3[C@@H](CCC4=CC(=O)CC[C@@H]43)[C@@H]1CC[C@@H]2O | 0 | 0 | 0 | 0 | -
CC1CCCN(CC(=O)N2CCCc3ccccc32)C1 (stereo unspecified) | 0 | 0 | 0 | 0 | -
C[C@]12CC[C@@H]3c4ccc(O)c(O)c4CC[C@H]3[C@@H]1CC[C@@H]2O | 0 | 0 | 3.2µM | ? | 6.6µM | Sfp PPTase gel=2.1µM
C[C@@H](NC(=O)[C@@H](N)Cc1ccc(O)cc1)C(=O)NCC(=O)N(C)[C@@H](Cc1ccccc1)C(=O)NCCO | - | - | 0 | - | -
CC(C)NC[C@@H](O)c1ccc(O)c(O)c1 | 0 | 0 | 20µM | 0 | 47µM | Sfp PPTase gel=0
C[C@]12c3[nH]c4ccc(Cl)cc4c3CCN1C(=O)[C@@H](CC(=O)NCc1ccco1)C[C@@H]2C(=O)N1CCCCC1 | 0 | 0 | - | ? | -
CC(C)=CCCN1CCC(NC(=O)C(O)(c2ccccc2)C2CCCC2)CC1 (stereo unspecified) | - | - | 0 | - | -
O=C(Nc1ccccc1-c1ccc(Cl)cc1)c1cccnc1Cl | - | - | 0 | - | -
O=C(NCCc1ccc(Cl)cc1)c1ccc(Nc2nc3ccccc3n3nnnc23)cc1 | 0 | - | - | - | - | ClpP inh valid=22µM
C[C@]12CC[C@@H]3c4cc(O)c(O)cc4CC[C@H]3[C@@H]1CC[C@@H]2O | 0 | 0 | 4µM | ? | 21µM | Sfp PPTase gel=6.2µM
Cn1c(O)c(/C=N/NC(=O)c2ccncc2)c(=O)n(C)c1=S | 0 | 0 | 0 | 0 | -
CCCNC(=O)c1cnn2c(C)c(Cc3c(C)cc(C)cc3C)c(C)nc12 | 10µM | - | - | - | - | ClpP inh valid=0
Cc1ccc(CNC(=O)c2ccc(Nc3nc4ccccc4n4nnnc34)cc2)cc1 | 0 | - | - | - | - | ClpP inh valid=2.7µM
C[C@H](N)Cc1c[nH]c2ccc(OCc3cccs3)cc12 | - | - | 0 | - | -
C[C@H](N)Cc1cnc[nH]1 | - | - | 0 | - | -
CCCCC(=O)Nc1c(C(=O)N2CCN(c3ccccc3F)CC2)oc2ccccc12 | 1.3µM | - | - | - | - | ClpP inh valid=0
CCCCCCCCCCCCCCC[C@@H](O)[C@@H](N)COP(=O)(O)O | - | - | 0 | - | -
SMILES | ClpP mod | TCR act | Sfp PPTase inh | uPA generation | Sfp inh conf | others
C=CCc1cc(OC)c2c(c1OC)OCO2 | - | - | 0 | - | -
CCOC(=O)[C@]1(C#N)[C@@H]2C=CC(C(C)=O)=CN2[C@@H](C(N)=O)[C@@H]1c1ccsc1 | 0 | 0 | 40µM | 0 | ? | Sfp PPTase gel=?
c1cc2c(cc1C1OC[C@@H]3C(c4ccc5c(c4)OCO5)OCC13)OCO2 (stereo partly specified) | - | - | 0 | - | -
NC(=O)N1c2ccccc2CC(=O)c2ccccc21 | 0 | 0 | 35µM! | 0 | 47µM | Sfp PPTase gel=0
COc1ccc(S(=O)(=O)NC(CC(=O)N2CCC3(CC2)OCCO3)c2ccco2)cc1 (stereo unspecified) | 2.8µM | 0 | 0 | 0 | - | ClpP inh valid=0
Cc1ccccc1C(=O)Nc1cc(-c2ccc(Cl)cc2)nn1-c1ccccc1 | 0 | - | - | - | - | ClpP inh valid=0
C[C@]12CC[C@@H]3c4ccc(OC(=O)N(CCCl)CCCl)cc4CC[C@H]3[C@@H]1CC[C@@H]2O | - | - | 0 | - | -
